Test results: PubChem BioAssay
Active and inactive are the calls of the source. Unless noted, how the calls were made is not given here.

Experiments:
[1] = anti-His antibody binders, primary screen, artefact control for SMM control protein annotation, biochemical, small-molecule microarray, 635 nm fluorescence (AID 1128); settings: anti-His Alexa647 antibody binding, higher = more signal;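 further: score merges feature fluorescence with signal-to-noise for each printed compound spot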
[2] = test system: Human papillomavirus type 1a E7 protein (residues 1-88); test: HPV1a E7 small-molecule binders, primary screen, biochemical, small-molecule microarray, residues 1-88, 635 nm (AID 1129); settings: small-molecule microarray binding, fluorescence 635 nm; higher = more signal
[3] = biological target: Focal adhesion kinase 1 (Homo sapiens) (UniProt Q05397); test: small-molecule microarray binders of FAK, primary screen, biochemical, 635/667 nm fluorescence, BSA, DTT (AID 1130); settings: PTK2 binding, 635 nm fluorescence, higher = more signal;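 further: composite of spot emission at 667 nm and signal to noise over triplicate slides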
Focal adhesion kinase 1 (Homo sapiens), sequence (Q05397 whole entry, looked up): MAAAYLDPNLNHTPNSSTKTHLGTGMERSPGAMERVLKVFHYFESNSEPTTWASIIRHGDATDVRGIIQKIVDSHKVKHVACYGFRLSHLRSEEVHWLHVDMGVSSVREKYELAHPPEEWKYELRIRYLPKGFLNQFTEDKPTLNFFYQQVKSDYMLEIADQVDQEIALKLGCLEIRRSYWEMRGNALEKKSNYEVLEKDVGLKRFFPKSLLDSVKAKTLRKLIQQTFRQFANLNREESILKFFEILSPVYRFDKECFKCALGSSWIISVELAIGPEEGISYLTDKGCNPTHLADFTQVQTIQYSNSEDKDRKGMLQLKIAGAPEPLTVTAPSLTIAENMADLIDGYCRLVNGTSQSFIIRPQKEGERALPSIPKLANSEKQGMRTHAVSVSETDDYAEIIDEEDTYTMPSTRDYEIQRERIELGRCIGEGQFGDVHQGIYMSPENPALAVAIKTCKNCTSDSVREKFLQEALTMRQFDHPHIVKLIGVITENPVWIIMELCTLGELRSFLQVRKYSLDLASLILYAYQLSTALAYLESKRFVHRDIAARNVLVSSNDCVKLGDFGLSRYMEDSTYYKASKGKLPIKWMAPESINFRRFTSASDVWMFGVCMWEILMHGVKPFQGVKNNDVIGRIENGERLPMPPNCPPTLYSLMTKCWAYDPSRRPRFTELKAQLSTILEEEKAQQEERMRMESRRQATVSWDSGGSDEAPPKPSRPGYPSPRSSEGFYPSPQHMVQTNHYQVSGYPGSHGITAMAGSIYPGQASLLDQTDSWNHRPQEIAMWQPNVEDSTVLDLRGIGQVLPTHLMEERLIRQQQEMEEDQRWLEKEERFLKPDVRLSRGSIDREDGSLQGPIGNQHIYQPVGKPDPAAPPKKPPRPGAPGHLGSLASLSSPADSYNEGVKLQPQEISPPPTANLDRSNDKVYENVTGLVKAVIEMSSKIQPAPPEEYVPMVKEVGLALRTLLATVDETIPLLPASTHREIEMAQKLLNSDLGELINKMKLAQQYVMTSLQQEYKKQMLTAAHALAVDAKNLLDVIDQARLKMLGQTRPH

[4] = test system: Fibrinogen (Alexa647-labelled); test: fibrinogen binders on compound microarrays, profiling panel, artefact control for SMM control-protein annotation, biochemical, small-molecule microarray, 635/667 nm fluorescence (AID 1131); settings: fibrinogen-A647 binding fluorescence, higher = more signal;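 further: z-score merges 667 nm fluorescence with per-spot signal-to-noise over triplicate slides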
[5] = biological target: Follistatin (Homo sapiens) (UniProt P19883); test: follistatin binders on small-molecule microarrays, primary screen, biochemical, small-molecule microarray, 635/667 nm fluorescence (AID 1132); settings: FST binding, 635 nm fluorescence, higher = more signal
Follistatin (Homo sapiens), sequence (P19883 whole entry, looked up): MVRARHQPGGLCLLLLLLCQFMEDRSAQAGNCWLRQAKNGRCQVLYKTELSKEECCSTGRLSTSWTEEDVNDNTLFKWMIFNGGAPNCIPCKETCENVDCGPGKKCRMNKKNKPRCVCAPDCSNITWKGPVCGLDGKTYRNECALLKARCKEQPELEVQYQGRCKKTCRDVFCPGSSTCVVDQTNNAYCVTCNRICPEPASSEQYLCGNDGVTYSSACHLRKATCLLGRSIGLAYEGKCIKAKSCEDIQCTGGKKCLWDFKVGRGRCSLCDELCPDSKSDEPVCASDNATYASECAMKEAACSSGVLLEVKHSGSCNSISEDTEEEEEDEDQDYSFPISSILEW

[6] = biological target: Fibroblast growth factor 2 (Homo sapiens) (UniProt P09038); test: FGF2 binders on small-molecule microarrays, primary screen, biochemical, small-molecule microarray, 635/667 nm fluorescence (AID 1133); settings: small-molecule microarray binding, FGF2, fluorescence 635/667; higher = more signal
Fibroblast growth factor 2 (Homo sapiens), sequence (P09038 whole entry, looked up): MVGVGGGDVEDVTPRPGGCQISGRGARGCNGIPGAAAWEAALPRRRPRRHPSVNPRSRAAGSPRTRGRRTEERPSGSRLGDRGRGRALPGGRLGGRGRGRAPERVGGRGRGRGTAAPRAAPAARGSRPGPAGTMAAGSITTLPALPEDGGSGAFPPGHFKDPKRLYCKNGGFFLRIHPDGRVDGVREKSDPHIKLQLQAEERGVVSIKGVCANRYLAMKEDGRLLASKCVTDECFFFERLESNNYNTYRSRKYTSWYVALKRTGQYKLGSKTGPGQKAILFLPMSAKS

[7] = mitochondrial membrane potential change in A549 cells, profiling panel, cell-based, JC-1 fluorescence, basal, 24 h, 100 nL (AID 1138); settings: higher = more signal;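 further: A549 lung adenocarcinoma cells under basal conditions with no added stimulus; test concentration not given here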
Lefty1 = Lefty1 binders on small-molecule microarrays, primary screen, biochemical, small-molecule microarray, 635/667 nm fluorescence (AID 1139); settings: small-molecule microarray binding, fluorescence 635/667; higher = more signal
[8] = test system: wheat germ agglutinin (Triticum aestivum), Alexa647-labelled; test: wheat germ agglutinin binders on compound microarrays, profiling panel, artefact control for SMM control-protein annotation, biochemical, small-molecule microarray, 635/667 nm fluorescence (AID 1140); settings: WGA-A647 binding, 635 nm fluorescence, higher = more signal;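 further: score merges 667 nm feature emission with signal to noise over triplicate slides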
[9] = biological target: Luciferin 4-monooxygenase (Photinus pyralis) (UniProt P08659); test: firefly luciferase enzyme inhibitors, primary screen, biochemical, luminescence, purified enzyme, 2006 set (AID 1141); settings: SteadyGlo luminescence, 30 min, higher = more signal, called active from +8 up or from −8 down;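 further: cell-free assay with purified firefly luciferase at 100 ng per well in PBS; test concentration not given here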
Luciferin 4-monooxygenase (Photinus pyralis), sequence (P08659 whole entry, looked up): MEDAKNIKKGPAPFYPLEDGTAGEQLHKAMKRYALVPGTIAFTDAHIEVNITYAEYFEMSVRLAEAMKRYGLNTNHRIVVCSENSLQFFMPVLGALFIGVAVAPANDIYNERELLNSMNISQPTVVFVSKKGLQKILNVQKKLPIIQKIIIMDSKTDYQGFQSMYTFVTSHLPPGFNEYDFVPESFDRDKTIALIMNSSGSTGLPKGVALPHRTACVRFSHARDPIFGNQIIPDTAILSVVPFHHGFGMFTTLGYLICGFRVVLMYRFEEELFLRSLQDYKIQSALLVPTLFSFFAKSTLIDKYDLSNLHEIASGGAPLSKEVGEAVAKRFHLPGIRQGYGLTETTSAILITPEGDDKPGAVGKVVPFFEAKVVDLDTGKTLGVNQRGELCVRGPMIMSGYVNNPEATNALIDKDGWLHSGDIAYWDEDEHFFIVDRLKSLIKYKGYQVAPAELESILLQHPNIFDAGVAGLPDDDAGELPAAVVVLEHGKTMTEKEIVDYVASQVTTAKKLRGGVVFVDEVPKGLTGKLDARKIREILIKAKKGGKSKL

[10] = test system: Wnt5a (protein binding on small-molecule microarray); test: Wnt5a binders on small-molecule microarray, primary screen, biophysical, 635/667 nm fluorescence (AID 1142); settings: 635 nm fluorescence, higher = more signal;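 further: fluorescence read at 667 nm with signal to noise per printed feature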
[11] = cell viability in Huh7 cells, primary screen, cytotoxicity control for HCV replication inhibitor project, CellTiter-Glo luminescence, basal, 48 h (AID 1143); settings: Huh7 HCV replicon, higher = more signal, called active from +8 up or from −8 down;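 further: Huh7 hepatoma cells carrying a hepatitis C replication reporter with no stimulus; test concentration not given here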
[12] = P. aeruginosa biofilm formation inhibitors, primary screen, PAO1 strain, BacTiter-Glo luminescence, LB-PBS (AID 1144); settings: 12 h, higher = more signal
[13] = CREB reporter modulators without forskolin, primary screen, cell-based, PC12, CRE-LacZ reporter, unstimulated (AID 1145); settings: no forskolin, luminescence, 4.5 h, higher = more signal, called active from +8 up or from −8 down
[14] = CREB reporter modulators under forskolin, primary screen, cell-based, PC12, CRE-LacZ reporter, forskolin-stimulated (AID 1146); settings: luminescence, 4.5 h, higher = more signal, called active from +8 up or from −8 down;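 further: PC12 cells with 6xCRE LacZ reporter stimulated by forskolin 10 µM; beta-galactosidase reporter signal reflecting CREB driven transcription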
[15] = biological target: Streptavidin (Streptomyces avidinii) (UniProt P22629); test: streptavidin binders on small-molecule microarray, primary screen, artefact control for SMM compound annotation, biophysical, 635/667 nm fluorescence (AID 1147); settings: streptavidin binding, higher = more signal;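 further: signal reflects streptavidin binding to arrayed compounds as a control protein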
Streptavidin (Streptomyces avidinii), sequence (P22629 whole entry, looked up): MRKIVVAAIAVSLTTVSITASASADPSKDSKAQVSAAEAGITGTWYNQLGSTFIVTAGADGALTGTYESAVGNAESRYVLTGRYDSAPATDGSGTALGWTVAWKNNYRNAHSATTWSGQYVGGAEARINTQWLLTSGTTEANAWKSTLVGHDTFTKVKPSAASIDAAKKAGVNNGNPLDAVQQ

[16] = small-molecule binders of probe aInhba, primary screen, biochemical, small-molecule microarray, 635/667 nm fluorescence (AID 1148); settings: higher = more signal;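 further: score merges 667nm spot fluorescence with signal-to-noise for antibody binding to printed compounds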
Torsin-1A (Homo sapiens) [17] = biological target: Torsin-1A (Homo sapiens) (UniProt O14656); test: torsin A binders from cell lysate, primary screen, small-molecule microarray, wild-type, 635/667 nm (AID 1149); settings: COS7 hTOR1A-WT lysate, 635 nm fluorescence, higher = more signal
Torsin-1A (Homo sapiens), sequence (O14656 whole entry, looked up): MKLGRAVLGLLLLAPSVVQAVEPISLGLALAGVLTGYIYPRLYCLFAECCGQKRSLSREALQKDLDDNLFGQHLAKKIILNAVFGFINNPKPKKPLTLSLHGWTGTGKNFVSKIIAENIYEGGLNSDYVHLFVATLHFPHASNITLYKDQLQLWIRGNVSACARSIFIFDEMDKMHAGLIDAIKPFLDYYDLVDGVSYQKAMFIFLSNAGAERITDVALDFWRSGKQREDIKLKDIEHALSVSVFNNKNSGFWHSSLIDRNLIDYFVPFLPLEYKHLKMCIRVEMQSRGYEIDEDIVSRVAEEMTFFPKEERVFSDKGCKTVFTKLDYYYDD

Torsin-1A (Homo sapiens) [18] = biological target: Torsin-1A (Homo sapiens) (UniProt O14656); test: small-molecule binders of mutant TOR1A in lysate, primary screen, cell lysate, small-molecule microarray, COS7 lysate, 635/667 nm fluorescence (AID 1150); settings: COS7 hTOR1A mutant lysate, 635 nm fluorescence, higher = more signal;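 further: score pools 667 nm emission and signal to noise measuring lysate protein binding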
[19] = test system: Sonic hedgehog protein (Shh); test: small-molecule binders of Shh protein, primary screen, biochemical, small-molecule microarray, 635/667 nm fluorescence (AID 1151); settings: small-molecule microarray binding, 635 nm fluorescence; higher = more signal;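 further: Shh protein binding to compounds spotted on small-molecule microarray slides; score combines spot fluorescence intensity with signal-to-noise across triplicate slides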

CC(c1ccccc1)C(O)C1C=CC2C(=O)N(C)C(=O)C2N1NC(=O)OC(C)(C)C (stereo not given)
composite z-score [1]: 0.79
composite z-score [2]: 1.21
composite z-score [3]: 0.235
composite z-score [4]: 1.03
composite z-score [5]: 0.696
composite z-score [6]: 0.0621
z-score [7]: -0.422
composite z-score (Lefty1): -0.271
composite z-score [8]: 0.939
z-score [9]: -0.934 (inactive)
composite z-score [10]: 0.472
z-score [11]: 0.834 (inactive)
z-score [12]: 0.059 (inactive)
z-score [13]: 0.622 (inactive)
z-score [14]: -0.434 (inactive)
composite z-score [15]: 2.15
composite z-score [16]: 0.19
composite z-score (Torsin-1A (Homo sapiens) [17]): 0.516
composite z-score (Torsin-1A (Homo sapiens) [18]): 1.13
composite z-score [19]: -0.656

CCCCCCc1nc(-c2ccc(-c3ccc(Cl)c(Cl)c3)o2)cc2c1[Si](C(C)C)(C(C)C)O[C@H]2c1ccccc1
composite z-score [1]: -0.403
composite z-score [2]: -0.73
composite z-score [3]: -0.132
composite z-score [4]: -1.34
composite z-score [5]: -0.348
composite z-score [6]: -0.434
z-score [7]: -0.859
composite z-score (Lefty1): 0.0259
composite z-score [8]: 1.04
z-score [9]: 0.712 (inactive)
composite z-score [10]: -0.355
z-score [11]: -0.731 (inactive)
z-score [12]: -0.206 (inactive)
z-score [13]: -0.113 (inactive)
z-score [14]: 0.497 (inactive)
composite z-score [15]: -0.711
composite z-score [16]: -0.0719
composite z-score (Torsin-1A (Homo sapiens) [17]): -0.512
composite z-score (Torsin-1A (Homo sapiens) [18]): 0.978
composite z-score [19]: -0.434

CCOC(=O)C1=C[C@@H](C(C)C)N(S(=O)(=O)c2ccc(C)cc2)[C@H]1c1ccccc1F
composite z-score [1]: 0.654
composite z-score [2]: 1.2
composite z-score [3]: -0.0031
composite z-score [4]: 1.02
composite z-score [5]: 0.96
composite z-score [6]: 0.307
z-score [7]: 2.33
composite z-score (Lefty1): 0.187
composite z-score [8]: 0.927
z-score [9]: 1.82 (inactive)
composite z-score [10]: 0.197
z-score [11]: -2.77 (inactive)
z-score [12]: -0.0791 (inactive)
z-score [13]: -0.527 (inactive)
z-score [14]: -0.0445 (inactive)
composite z-score [15]: 1.08
composite z-score [16]: 0.0816
composite z-score (Torsin-1A (Homo sapiens) [17]): 0.345
composite z-score (Torsin-1A (Homo sapiens) [18]): 1.15
composite z-score [19]: 0.394

COC(=O)[C@@]1(Cc2ccc(OC)cc2)[C@H]2c3cc(C(=O)N4CCCC4)n(CCSCCO)c3C[C@H]2CN1C(=O)c1ccccc1
composite z-score [1]: 2.01
composite z-score [2]: 1.29
composite z-score [3]: 0.529
composite z-score [4]: 0.787
composite z-score [5]: -0.0598
composite z-score [6]: -0.254
z-score [7]: 0.572
composite z-score (Lefty1): -0.731
composite z-score [8]: 1.39
z-score [9]: 0.644 (inactive)
composite z-score [10]: 0.631
z-score [11]: -0.974 (inactive)
z-score [12]: 0.58 (inactive)
z-score [13]: 1.34 (inactive)
z-score [14]: 1.82 (inactive)
composite z-score [15]: 0.532
composite z-score [16]: 0.257
composite z-score (Torsin-1A (Homo sapiens) [17]): 0.396
composite z-score (Torsin-1A (Homo sapiens) [18]): 1.45
composite z-score [19]: -0.623

CC(C)CCC[C@@H](C)[C@H]1CC[C@@]2(C)C3=C(CC[C@]12C)[C@@]1(C)CC[C@H](OC(=O)c2ccc(C(F)(F)F)nc2)C(C)(C)C1CC3 (stereo not given in full)
composite z-score [1]: 0.38
composite z-score [2]: 0.763
composite z-score [3]: 0.251
composite z-score [4]: 0.723
composite z-score [5]: 0.599
composite z-score [6]: 0.695
z-score [7]: 0.425
composite z-score (Lefty1): 0.666
composite z-score [8]: 0.231
z-score [9]: -1.41 (inactive)
composite z-score [10]: 0.0419
z-score [11]: -0.878 (inactive)
z-score [12]: -0.14 (inactive)
z-score [13]: 0.399 (inactive)
z-score [14]: -0.121 (inactive)
composite z-score [15]: 0.536
composite z-score [16]: 0.0411
composite z-score (Torsin-1A (Homo sapiens) [17]): 0.379
composite z-score (Torsin-1A (Homo sapiens) [18]): 0.347
composite z-score [19]: 1.04

CC(CO)N1C(=O)[C@@H]2C3C(=O)OCCC/C=C\[C@H]3OC23C=CCN(CCN2CCOCC2)C(=O)[C@@H]13 (stereo not given in full)
composite z-score [1]: 0.537
composite z-score [2]: -0.624
composite z-score [3]: -0.181
composite z-score [4]: -1.1
composite z-score [5]: 0.205
composite z-score [6]: 0.186
z-score [7]: 1.08
composite z-score (Lefty1): 0.376
composite z-score [8]: -0.169
z-score [9]: -0.523 (inactive)
composite z-score [10]: 0.0719
z-score [11]: 0.795 (inactive)
z-score [12]: -1.1 (inactive)
z-score [13]: -0.476 (inactive)
z-score [14]: -0.183 (inactive)
composite z-score [15]: -0.254
composite z-score [16]: -0.201
composite z-score (Torsin-1A (Homo sapiens) [17]): -0.951
composite z-score (Torsin-1A (Homo sapiens) [18]): -0.776
composite z-score [19]: 1.21

COc1ccccc1CN1C(=O)c2ccccc2[C@@H](C(=O)NCc2ccccc2)[C@@H]1c1ccc(CO)cc1
composite z-score [1]: 1.99
composite z-score [2]: 0.464
composite z-score [3]: 0.377
composite z-score [4]: 0.688
composite z-score [5]: 0.211
composite z-score [6]: 0.546
z-score [7]: 1.03
composite z-score (Lefty1): 0.423
composite z-score [8]: 0.397
z-score [9]: -0.898 (inactive)
composite z-score [10]: -0.13
z-score [11]: -0.107 (inactive)
z-score [12]: 1.29 (inactive)
z-score [13]: 0.648 (inactive)
z-score [14]: -1.35 (inactive)
composite z-score [15]: -0.515
composite z-score [16]: -0.176
composite z-score (Torsin-1A (Homo sapiens) [17]): 0.408
composite z-score (Torsin-1A (Homo sapiens) [18]): 0.48
composite z-score [19]: 0.496

O=C1O[C@H](c2ccccc2)[C@H](c2ccccc2)N2[C@H]1[C@@H](C(=O)NC[C@H](O)c1ccccc1)[C@]1(C(=O)Nc3ccccc31)[C@H]2c1ccc(O)cc1
composite z-score [1]: 0.885
composite z-score [2]: 0.973
composite z-score [3]: 0.223
composite z-score [4]: 0.141
composite z-score [5]: 1.22
composite z-score [6]: 1.71
z-score [7]: -0.236
composite z-score (Lefty1): 0.947
composite z-score [8]: 0.39
z-score [9]: 0.363 (inactive)
composite z-score [10]: 0.378
z-score [11]: -1.1 (inactive)
z-score [12]: -1.25 (inactive)
z-score [13]: -1.29 (inactive)
z-score [14]: -0.423 (inactive)
composite z-score [15]: 0.287
composite z-score [16]: -0.128
composite z-score (Torsin-1A (Homo sapiens) [17]): 0.643
composite z-score (Torsin-1A (Homo sapiens) [18]): 0.506
composite z-score [19]: 1.5

CN(C)C(=O)[C@]1(Cc2ccccc2)N=C(c2ccc(OCCCO)cc2)O[C@@H]1c1ccccc1N=[N+]=[N-]
composite z-score [1]: 2.47
composite z-score [2]: 1.2
composite z-score [3]: 0.203
composite z-score [4]: 0.96
composite z-score [5]: 1.33
composite z-score [6]: 1.63
z-score [7]: 0.702
composite z-score (Lefty1): 0.244
composite z-score [8]: 0.702
z-score [9]: -5.05 (inactive)
composite z-score [10]: 0.435
z-score [11]: -4.22 (inactive)
z-score [12]: 0.54 (inactive)
z-score [13]: -0.459 (inactive)
z-score [14]: -1.58 (inactive)
composite z-score [15]: 1.06
composite z-score [16]: 0.143
composite z-score (Torsin-1A (Homo sapiens) [17]): 0.37
composite z-score (Torsin-1A (Homo sapiens) [18]): 0.523
composite z-score [19]: 0.0841

CC(C)[Si](C#CCCCC#N)(Oc1ccccc1Br)C(C)C
composite z-score [1]: 0.259
composite z-score [2]: 0.725
composite z-score [3]: 0.3
composite z-score [4]: 0.709
composite z-score [5]: 0.269
composite z-score [6]: 0.223
z-score [7]: -0.0477
composite z-score (Lefty1): 0.55
composite z-score [8]: 0.327
z-score [9]: -0.277 (inactive)
composite z-score [10]: 0.0696
z-score [11]: -0.0761 (inactive)
z-score [12]: 0.0648 (inactive)
z-score [13]: -0.519 (inactive)
z-score [14]: -0.0887 (inactive)
composite z-score [15]: 0.525
composite z-score [16]: -0.15
composite z-score (Torsin-1A (Homo sapiens) [17]): 0.42
composite z-score (Torsin-1A (Homo sapiens) [18]): 0.222
composite z-score [19]: 0.544
